The entries come from a sample that favours hits as a whole.
IL-1B inflam inh: blocks inflammasome-driven IL-1 beta release; AID 743279; THP-1 LPS/ATP IL-1B secretion, AlphaLISA, 16 h; stronger effect = lower value; 360,000 compounds, 4.7% hits; activity change, % at 57.5 µM; in the data active = activity change below about -50%; inconclusive = mostly about -30% to -49%
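Secreted IL-1B measured by AlphaLISA bead assay after 16 h compound exposure of THP-1 cells; compounds (final up to 57.5 uM) added 1 h before LPS (250 ng/mL) and ATP (1.25 mM) stimulation; lower signal means less secretion.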
TDP1 cell CPT: DT40-hTDP1 cell growth loss with CPT. chicken DT40 Tdp1-/-;hTDP1 cells + 20 nM CPT, ATP luminescence, 48 h. 420,000 compounds, 12% hits. Potency, µM (series often up to 46.2 µM), usual class: inhibitors. AID 686979; also: nearly all actives have a fitted effect of over 55% in size
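Chicken DT40 Tdp1-/- cells stably complemented with human TDP1 were seeded at 400 cells/well in medium containing 20 nM camptothecin, exposed to pin-transferred compounds, and grown at 37 °C for at least 48 hr. Viability was read as ATP luminescence.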
HT1080 IDH1KD tx: kills HT-1080 cells with IDH1 knockdown; Potency, µM (series often up to 46.1 µM), actives largely listed as cytotoxic; HT-1080 IDH1 knockdown viability, ATP luminescence, 48 h; 360,000 compounds, 2% hits
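Knockdown cells (IDH1KD HT-1080) received compounds 2 h after plating at 750 cells/well and were kept 48 h at 37 °C in 5% FBS RPMI. A CellTiter-Glo luminescence read gave % activity for curve fitting.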
DT40 TDP1 no CPT: qHTS for Inhibitors of human tyrosyl-DNA phosphodiesterase 1 (TDP1): qHTS in cells in absence of CPT; DT40 Tdp1-/- hTDP1 cells, no CPT, ATP luminescence, 48 h; Potency, µM (titrated, usually from 46.2 µM), most hits filed as inhibitors; 420,000 compounds, 15% hits; also: nearly all actives have a fitted effect of over 55% in size
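Seeded 400 DT40-hTDP1 cells/well (vehicle DMSO, no 20 nM CPT); pinned compounds; ≥48 hr at 37 °C; CellTiter-Glo luminescence as viability measure.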
12-LOX inh: inhibitors of human 12S-lipoxygenase ALOX12; AID 1671190; 580,000 compounds, 1.1% hits; P18054; Potency, µM (series often up to 108 µM), usual class: inhibitors; purified 12hLO, xylenol orange hydroperoxide absorbance
Target sequence (P18054 whole entry, looked up): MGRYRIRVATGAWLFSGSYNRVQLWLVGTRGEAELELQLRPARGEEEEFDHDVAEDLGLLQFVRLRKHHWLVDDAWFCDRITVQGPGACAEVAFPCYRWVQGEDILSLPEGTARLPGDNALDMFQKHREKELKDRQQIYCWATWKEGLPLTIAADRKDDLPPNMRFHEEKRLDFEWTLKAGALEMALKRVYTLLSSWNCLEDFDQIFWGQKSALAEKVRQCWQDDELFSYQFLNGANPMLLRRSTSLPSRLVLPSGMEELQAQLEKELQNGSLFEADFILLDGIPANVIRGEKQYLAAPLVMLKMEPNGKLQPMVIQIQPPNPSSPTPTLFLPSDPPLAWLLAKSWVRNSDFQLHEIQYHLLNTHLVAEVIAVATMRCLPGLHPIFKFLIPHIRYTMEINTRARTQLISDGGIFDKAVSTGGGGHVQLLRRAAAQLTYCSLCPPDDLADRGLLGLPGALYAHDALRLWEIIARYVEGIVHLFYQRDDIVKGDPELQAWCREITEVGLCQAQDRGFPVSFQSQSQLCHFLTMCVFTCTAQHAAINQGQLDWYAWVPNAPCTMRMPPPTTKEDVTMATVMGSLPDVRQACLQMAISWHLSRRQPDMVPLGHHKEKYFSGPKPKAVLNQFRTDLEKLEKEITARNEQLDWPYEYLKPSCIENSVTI
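Purified human 12hLO (150 nM final) in 25 mM Hepes, 0.01% Triton X-100, pH 7.0 was preincubated 15 min at room temperature with compound. Then 40 uM arachidonic acid was added, 30 min. Hydroperoxide was read by Fe-XO absorbance ratio 573/405 nm.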
HT1080-NT tox: kills 2HG-producing HT-1080-NT fibrosarcoma cells; HT-1080-NT fibrosarcoma viability, CellTiter-Glo ATP luminescence, 48 h; 360,000 compounds, 1.6% hits; Potency, µM (titrated, usually from 46.1 µM), usual class: cytotoxic; AID 686970;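 also: NT is the 2HG producing partner of a matched IDH1 knockdown line; nearly all actives have a fitted effect of over 55% in size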
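HT-1080-NT; 750 cells/well; 5% FBS RPMI; 48 h compound, 37 degrees C; CellTiter-Glo luminescence; curve fitting and curve-class assignment.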
Hits are given with their value; i = inactive; ? = inconclusive; nt = not tested or not shown; [ ] = dose if it differs, or a comment. Unless noted, calls follow the shape of the dose curve; as a rule, active = well fitted curve in the direction sought with a large enough effect; inconclusive = small, poorly fitted or top-dose-only effect, or another doubt; inactive = no such curve, though single readings can be large; an effect the other way counts as inactive or inconclusive.

SMILES	IL-1B inflam inh	TDP1 cell CPT	HT1080 IDH1KD tx	DT40 TDP1 no CPT	12-LOX inh	HT1080-NT tox
CC1=NOC2(CCN(Cc3ccsc3)C2)C1 (configuration not stated)	nt	nt	nt	nt	i	nt
Cc1ncc2c(n1)C[C@@H]1CC[C@H]2N1C(=O)Cc1cccc(F)c1	nt	nt	nt	nt	i	nt
C#C[C@H]1CN2CC[C@H]1C[C@@H]2CNS(=O)(=O)Cc1ccccc1	nt	nt	nt	nt	i	nt
O=C1CN=C(c2ccccc2)c2cc(Br)ccc2N1Cc1cc(=O)n2ccccc2n1	i	?	i	?	i	i
Cc1ccc2c(c1)c(=O)c1c3n2CCN(CC2CO2)C3CC1 (configuration not stated)	i	18µM	i	?	i	i
O=C(Cn1ncc2c3ccccc3n(Cc3ccccc3F)c2c1=O)N1CCC2(CC1)OCCO2	?	23µM	i	12µM	i	i
CN(C)CC(=O)Nc1ccc2n(c1=O)C[C@H]1C[C@@H]2CN(C(=O)c2cccnc2)C1	nt	nt	nt	nt	i	nt
COc1ccccc1CNC(=O)[C@H]1CN2CCC1C[C@@H]2Cn1cc(C(C)(C)O)nn1 (some centres not stated)	nt	nt	nt	nt	i	nt
COc1cccc(C2SCC(=O)Nc3c2c(C)nn3-c2ccc(C)c(Cl)c2)c1OC (configuration not stated)	nt	21µM	nt	21µM	i	nt
O=c1c(C=NCCN2CCNCC2)c(O)n(C2CCCCC2)c(=O)n1C1CCCCC1	-61	16µM	?	?	nt	20µM
CSc1ccccc1C(=O)C1CCCN(Cc2cccc(C)n2)C1 (configuration not stated)	-75	?	?	?	i	?
O=C(Nc1cccc(Cl)c1)OC1CN2CCC1CC2 (configuration not stated)	?	5.2µM	i	5.2µM	?	i
Cc1cccc(CNCCc2c[nH]c3ccccc23)c1	-74.9	16.4µM	?	13µM	i	14.6µM
CCC(=NC(C)c1ccccc1)c1c(O)[nH]c(=O)[nH]c1=O (configuration not stated)	i	i	i	i	i	i
O=c1[nH]c2ccccc2n1C1CCN(C(CCc2ccccc2)c2nnnn2C2CCCC2)CC1 (configuration not stated)	-55	18µM	?	16µM	i	?
COc1cc(C[C@@H](C)N)c(OC)cc1I	-64	?	i	?	i	i
Fc1cccc(CNCCc2c[nH]c3ccccc23)c1	?	?	i	?	i	i
O=C1NCCOCCCN[C@H]2CCCC[C@@H]12	nt	nt	nt	nt	i	nt
CCCCNC(=S)N(CCN(CC)CC)Cc1cc2cc3c(cc2[nH]c1=O)OCO3	?	?	i	14.6µM	i	i
Cc1c(C(=O)Cn2c(C)nc3ccccc32)c2ccccc2n1C	nt	nt	nt	nt	i	nt
COc1cc2c(cc1OC1CCCC1)NC(=O)C21CCN(c2nc(C)cc(C)n2)CC1	nt	nt	nt	nt	i	nt
O=C(c1cc(C(=O)NCc2ccccc2)c(=O)n(Cc2ccccc2)c1)c1cc(Cl)ccc1O	i	7.3µM	i	8.2µM	?	i
C[C@]12CC[C@H]3[C@@H](CCC4=CC(=O)CC[C@@]43C)[C@@H]1CC[C@@H]2O	i	i	i	i	i	?
COc1ccc(C=C2C(=O)NC(=S)NC2=O)cc1	i	?	i	?	?	i
CC(C)NC(=O)NC[C@H]1C[C@@H]2CCN1C[C@@H]2CN1CCN(c2ccccn2)CC1	nt	nt	nt	nt	i	nt
SMILES	IL-1B inflam inh	TDP1 cell CPT	HT1080 IDH1KD tx	DT40 TDP1 no CPT	12-LOX inh	HT1080-NT tox
CC[C@H]1CN2CC[C@H]1C[C@@H]2CNC(=O)c1ccccc1	nt	nt	nt	nt	i	nt
COc1ccc(C)cc1NC(=O)c1cn(C)c2ccccc12	nt	nt	nt	nt	i	nt
O=C(NCCc1ccc(Cl)cc1)C(=O)NCC(c1cccs1)S(=O)(=O)c1cccs1 (configuration not stated)	nt	?	nt	13µM	i	nt
Cc1cccc(CN2CCCC(C(=O)c3ccc(C(F)(F)F)cc3)C2)n1 (configuration not stated)	i	?	?	18µM	i	i
Cc1cc(Cl)ccc1C(=O)C1CCCN(C2CCSCC2)C1 (configuration not stated)	i	26µM	i	21µM	i	i
O=C(NC[C@H]1C[C@@H]2CCN1C[C@@H]2CN1C[C@@H]2C[C@H](C1)c1cccc(=O)n1C2)c1ccccc1	nt	nt	nt	nt	i	nt
CN1[C@@H](CCC(=O)NCc2cccnc2)CNC(=O)[C@H]2NCC[C@H]21	nt	nt	nt	nt	i	nt
Cc1oc(-c2ccccc2Cl)nc1CN1C(=O)CN=C(c2ccccc2)c2ccccc21	?	?	i	21µM	i	i
COC(=O)C1=C(c2ccc(OCc3ccccc3)cc2)C[C@@H]2CC[C@H]1N2C(=O)NCc1ccccc1OC	i	16.4µM	i	8.2µM	i	i
O=C1CSC(c2c(F)cccc2Cl)c2cn[nH]c2N1 (configuration not stated)	nt	nt	nt	nt	i	nt
Cc1nn(-c2ncnc3nc[nH]c23)c2c1C(c1ccc(F)c(F)c1)SCC(=O)N2 (configuration not stated)	nt	nt	nt	nt	i	nt
O=C(NC[C@H]1C[C@@H]2CCN1C[C@@H]2CN1CCN(c2ccc(F)cc2)CC1)c1ccccc1	nt	nt	nt	nt	i	nt
CCc1ccccc1N1C(=O)/C(=C/c2ccc(N3CCN(C)CC3)o2)C(=O)NC1=S	i	i	i	?	?	i
CN(C)C(=O)Oc1ccc(OCc2nc3ccccc3[nH]2)cc1	i	9.2µM	6.5µM	10µM	i	7.3µM
CC12CCC(=O)C=C1CCC1C2CCC2(C)C(O)CCC12 (configuration not stated)	i	23µM	i	?	i	i
N#CC1(c2ccccc2)CCN(C(=O)c2cccc(-n3cnnc3)c2)CC1	nt	nt	nt	nt	i	nt
Cc1ccccc1NC(=O)CCl	-86	18µM	i	23µM	i	i
CCN(CC)S(=O)(=O)c1ccc(C(=O)NC(=S)N2CCN(c3ccccc3O)CC2)cc1	i	?	i	18.4µM	?	i
N#Cc1cc(NC(=O)c2ccc(Cl)cc2)ccc1Sc1ccccc1	-61	21µM	21µM	16µM	i	?

Screening data deposited in PubChem by National Center for Advancing Translational Sciences (NCATS).
